Assay results: PubChem BioAssay (NCI)
The panel holds about 83,000 compounds, 20% with a hit somewhere; the sample as a whole holds those more often.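 How to read the values: 0–100, growth inhibition (40 = 60% inhibited); 0, no net growth; -100 to 0, cell death (-40 = 40% of starting cells died; -100 = all dead).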 Calls of active or inactive are those of the source. Rule for the calls: active = growth percent below 10; inactive = the rest.

Key:
Experiment in all cases: NCI-60 one-dose screen, 48 h (100 = growth as untreated, 0 = no growth, -100 = all killed)
Conditions in all cases: 10 µM unless noted
NCI/ADR-RES ovarian = tested on: NCI/ADR-RES ovarian
T-47D breast = tested on: T-47D breast
BT-549 breast = tested on: BT-549 breast
MDA-MB-435 melanoma = tested on: MDA-MB-435 melanoma
SW-620 colon = tested on: SW-620 colon
MCF7 breast = tested on: MCF7 breast
HCT-116 colon = tested on: HCT-116 colon
HCC-2998 colon = tested on: HCC-2998 colon
KM12 colon = tested on: KM12 colon

Measured: growth

COc1ccc(/C=C\c2cc(OC)c(OC)c(OC)c2)c(NS(=O)(=O)c2ccc(F)cc2)c1O
active: NCI/ADR-RES ovarian 2.13% | MDA-MB-435 melanoma -34.9% | MCF7 breast 9.22% | HCT-116 colon 7.7% | KM12 colon 1.13%
inactive: T-47D breast 103% | BT-549 breast 24% | SW-620 colon 21.1% | HCC-2998 colon 14.9%

C[C@]12CC[C@H]3[C@@H](CC4SC(N)=NC45C/C(=N/NC(N)=O)CC[C@]35C)[C@@H]1CCC2=O (stereo partly specified)
inactive: BT-549 breast 107% | HCC-2998 colon 63.9% | KM12 colon 20.5%
active: NCI/ADR-RES ovarian -5.32% | T-47D breast -21% | MDA-MB-435 melanoma -58.8% | SW-620 colon -59.2% | MCF7 breast -55.6% | HCT-116 colon 6.35%

Brc1ccc2c(c1)c(-c1nc(-c3c[nH]c4ncccc34)cs1)cn2CCN1CCOCC1
inactive: NCI/ADR-RES ovarian 50.3% | BT-549 breast 77.6% | MDA-MB-435 melanoma 85.7% | SW-620 colon 85.8% | MCF7 breast 18.3% | HCT-116 colon 68.1% | HCC-2998 colon 88.7% | KM12 colon 40.3%
active: T-47D breast 1.14%

C[n+]1c(/C=C/c2ccc(N(CCCl)CCCl)cc2)sc2ccccc21
inactive: NCI/ADR-RES ovarian 102% | T-47D breast 16.8% | BT-549 breast 64.3% | MDA-MB-435 melanoma 76.1% | SW-620 colon 23.1% | MCF7 breast 27.3% | HCT-116 colon 48.4% | HCC-2998 colon 84.4% | KM12 colon 74.8%

O=C1NC(=O)C(=Cc2cn(CCCCCCn3c4ccccc4c(=O)c4ccccc43)c3ccccc23)C(=O)N1
inactive: NCI/ADR-RES ovarian 83.9% | T-47D breast 60.6% | BT-549 breast 94.3% | MDA-MB-435 melanoma 102% | SW-620 colon 93.8% | MCF7 breast 71.6% | HCT-116 colon 70.2% | HCC-2998 colon 96.8% | KM12 colon 95.8%

CC12CC=CCC1CCC1C2CCC2(C)C(c3ccc(=O)oc3)CCC12O (stereo unspecified)
active: NCI/ADR-RES ovarian -41.1% | T-47D breast -4.1% | BT-549 breast -65.4% | MDA-MB-435 melanoma -89.1% | SW-620 colon -58.9% | MCF7 breast -21.6% | HCT-116 colon -67.1% | HCC-2998 colon -10.9% | KM12 colon -49.5%

O=c1[nH]cc(N(CCCl)CCCl)c(=O)[nH]1
inactive: NCI/ADR-RES ovarian 66.3% | T-47D breast 53% | BT-549 breast 81.5% | MDA-MB-435 melanoma 86.5% | SW-620 colon 71.8% | MCF7 breast 53.1% | HCT-116 colon 78.8% | HCC-2998 colon 61.6% | KM12 colon 86.5%

CC[S][Hg][Cl]
inactive: NCI/ADR-RES ovarian 106% | T-47D breast 122% | BT-549 breast 111% | MDA-MB-435 melanoma 98.7% | SW-620 colon 106% | MCF7 breast 93.3% | HCT-116 colon 106% | HCC-2998 colon 111% | KM12 colon 107%

C[N+](C)(C)Cc1cc(Cl)ccc1O
inactive: NCI/ADR-RES ovarian 104% | T-47D breast 99.4% | BT-549 breast 91.9% | MDA-MB-435 melanoma 106% | SW-620 colon 97.9% | MCF7 breast 104% | HCT-116 colon 106% | HCC-2998 colon 104% | KM12 colon 108%

Clc1cc(N2CC2)nc(N2CC2)n1
inactive: NCI/ADR-RES ovarian 71.7% | T-47D breast 87.3% | BT-549 breast 71.8% | MDA-MB-435 melanoma 93.7% | SW-620 colon 61.6% | MCF7 breast 34.2% | HCT-116 colon 64.9% | HCC-2998 colon 78.2% | KM12 colon 97.3%

CC[C@H](C)[C@H](NC(=O)[C@H]1CCCCN1C)C(=O)N(C)[C@H](CCc1nc(C(=O)N[C@@H](Cc2ccccc2)C[C@H](C)C(=O)OC)cs1)C(C)C
inactive: NCI/ADR-RES ovarian 29.2% | T-47D breast 59.3% | SW-620 colon 28% | MCF7 breast 20.5% | HCC-2998 colon 20.7% | KM12 colon 15.8%
active: BT-549 breast -8.87% | MDA-MB-435 melanoma -39.4% | HCT-116 colon 1.83%

OCc1ccc2c(c1)OCO2
inactive: NCI/ADR-RES ovarian 105% | T-47D breast 86.4% | BT-549 breast 106% | MDA-MB-435 melanoma 102% | SW-620 colon 102% | MCF7 breast 93% | HCT-116 colon 101% | HCC-2998 colon 102% | KM12 colon 103%

N#Cc1c(Br)n(C2OC(CO)C(O)C2O)c2ncnc(N)c12 (stereo unspecified)
active: T-47D breast 9.15% | MCF7 breast 3.47%
inactive: NCI/ADR-RES ovarian 52.9% | BT-549 breast 73.5% | MDA-MB-435 melanoma 51.4% | SW-620 colon 30.5% | HCT-116 colon 40.3% | HCC-2998 colon 83.7% | KM12 colon 34%

COc1ccc(Nc2ccc([N+](=O)[O-])cc2[N+](=O)[O-])cc1CN(CCCl)CCCl
inactive: NCI/ADR-RES ovarian 26.9% | T-47D breast 22.6% | BT-549 breast 40.1% | MDA-MB-435 melanoma 55.2% | SW-620 colon 20.3% | MCF7 breast 19.3% | HCT-116 colon 20.8% | HCC-2998 colon 37.7% | KM12 colon 53.1%
